Data published in PubChem BioAssay (NCI).
This is part of a sample that, as a whole, favours compounds with a hit. Of some 83,000 tested, about 20% had one in any assay.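 Values shown are percent growth following 48 h exposure of cells in 96-well plates to a single concentration of compound; below 10 was considered active.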 Calls of active or inactive are those of the source.

system: BT-549 breast; experiment: NCI-60 one-dose screen, 48 h (100 = growth as untreated, 0 = no growth, -100 = all killed); conditions: 10 µM unless noted
Procedure: Growth inhibition of the BT-549 human tumor cell line is measured as a screen for anti-cancer activity. Cells are grown in 96 well plates and exposed to the test compound for 48 hours. Compounds are tested at a single concentration, which is 10^-5 M for most compounds. The reported endpoint is percent growth (GI% or GIPRCNT), where numbers from 0 - 100% represent growth inhibition, and numbers from -100% - 0 represent cell death. For example, a value of 40 represents 60% growth inhibition. A value of 0 means no net growth occurred over the course of the experiment. A value of -40 indicates 40% of cells at the beginning of the experiment died by the end of the experiment. A value of -100 means all cells are dead at the end of the experiment.
NCI-60 Human Tumor Cell Lines Screen was performed using the standard one-dose NCI protocol, which is described in more detail at https://dtp.cancer.gov/discovery_development/nci-60/default.htm.
Compounds with GIPRCNT values below 10 were considered active. Activity score was based on GIPRCNT using the following formula: […]
Score is 0 for GIPRCNT values of 100 or above, 50 for GIPRCNT values of 0, and 100 for GIPRCNT values of -100.

Row | Compound | growth
1 | N#Cc1c(N)nc2c(nnn2-c2cccc(C(F)(F)F)c2)c1N | 101% (inactive)
2 | CN(C)c1ccc(C#Cc2c(F)cccc2Cl)cc1 | 98.2% (inactive)
3 | C=C1C(=O)O[C@H]2[C@H]1CC/C(COC(=O)/C=C/C(=O)NCc1ccc(Cn3c(=O)sn(-c4ccccc4)c3=O)cc1)=C\CC[C@@]1(C)O[C@@H]21 | -3.27% (active)
4 | CCOc1cccnc1/C=N/NC(N)=S | 51.6% (inactive)
5 | COc1cc2c(cc1OC)-c1ccc3cc4c(cc3c1N(CCN1CCCC1)C2)OCO4 | 21.8% (inactive)
6 | N#Cc1cccc(-c2nc3ccccn3c2NCCN2CCOCC2)c1 | 93.3% (inactive)
7 | O=[N+]([O-])c1cccc(/C=C/c2ccccn2)c1 | 64.8% (inactive)
8 | CCOC(=O)c1ccc(-c2ccc3cc(OC)ccc3c2)nc1C | 104% (inactive)
9 | COc1ccc(C2=NC(=O)NC2c2ccc(OC)cc2)cc1 (stereo not given) | 90.6% (inactive)
10 | Cc1ccc(/C(=N\N=C(N)N)c2ccccc2)cc1 | 37.5% (inactive)
11 | COC(=O)[C@]12CC[C@@H](C)[C@H](C)[C@@H]1C1=CC[C@@H]3[C@@]4(C)C(C=O)=C[C@@](C)(CO)C4=CC[C@@]3(C)[C@]1(C)CC2 | 27.7% (inactive)
12 | O=[N+]([O-])c1ccc(-c2cc3c(Nc4ccc(OCc5cccc(Cl)c5)c(Cl)c4)ncnc3s2)cc1 | 86.2% (inactive)
13 | CCn1c(Sc2nnc(Nc3ccccc3)s2)nc2c1c(=O)n(C)c(=O)n2C | 87.1% (inactive)
14 | CCOc1cc(N)ccc1C(=O)NCCCN(CC)CC | 98.8% (inactive)
15 | COc1cc(/C=C/C(=O)c2cccc(-n3cc(-c4ccccc4)[nH]c3=O)c2)cc(OC)c1OC | -13.1% (active)
16 | CC(C)OC(=O)OCOP(=O)(OCOC(=O)OC(C)C)C1CCCN(O)C1=O (stereo not given) | 22.8% (inactive)
17 | N=C(N)c1ccc(-c2ccc(/C=C/c3ccccc3)s2)cc1 | 93.9% (inactive)
18 | O=C(CC1Sc2ccccc2NC1=O)NNc1ccc(F)cc1 (stereo not given) | 88.6% (inactive)
19 | Cc1nc(Nc2ccc(NC(=S)Nc3ccccc3)cc2)nc2nc(Nc3ccc(S(=O)(=O)O)cc3)[nH]c(=O)c12 | 61% (inactive)
20 | CCN(CC)CCOc1ccc(/C(=C(\C)c2ccc(OC)c(F)c2)c2ccc(Cl)cc2)cc1 | 89% (inactive)

Row | Compound | growth
21 | CCN(CC)CC(=O)Nc1cccc(C(=O)OC(C)C)c1 | 66% (inactive)
22 | CC(C)OCCCNCC(=O)Nc1ccc(S(=O)(=O)c2ccc(NC(=O)CNCCCOC(C)C)cc2)cc1 | 102% (inactive)
23 | N=C(N)c1ccc(-c2ccc(-c3ccc(Cl)cn3)s2)cc1 | 82.6% (inactive)
24 | O=C(Nc1ccccn1)[C@H](O)[C@@H](O)C(=O)N1CCOCC1 | 114% (inactive)
25 | O=C(CCl)N1c2cccc3cccc(c23)N(C(=O)CCl)C1c1cn(-c2ccccc2)nc1-c1cccc([N+](=O)[O-])c1 | 98.5% (inactive)
26 | CCCCCCCC/C=C/CCCCCCCC1=NCC[N+]1(CCO)CCO | 98.7% (inactive)
27 | CC(/C=N/NC(=O)c1cc(-c2ccco2)[nH]n1)=C\c1ccccc1 | 101% (inactive)
28 | COc1cc2c(cc1OC)-c1ccc3cc4c(cc3c1N(CCCN(C)C)C2)OCO4 | 41.2% (inactive)
29 | O=c1cc(-c2ccc(OCc3ccccc3)cc2)oc2c(I)c(OCc3ccccc3)cc(OCc3ccccc3)c12 | 101% (inactive)
30 | O=C1NCC(=O)N(Cc2ccco2)[C@H]1Cc1ccccc1 | 95.5% (inactive)
31 | O=c1oc2ccc(Cl)cc2cc1-c1cs/c(=N/N=C\c2ccc(Cl)cc2)n1/N=C/c1ccc(Cl)cc1 | 109% (inactive)
32 | Nc1nc(Nc2ccc(Cl)cc2)nn1S(=O)(=O)c1ccc(-c2ccc(F)cc2)cc1 | 108% (inactive)
33 | COc1ccc(CN2C(=O)/C(=C\c3cc(OC)c(OC)c(OC)c3)c3ccccc32)cc1 | 24.5% (inactive)
34 | Cc1ccc2c(n1)C(=O)C(Oc1ccc(F)cc1)=CC2=O | 85.4% (inactive)
35 | O=C1Nc2ccccc2/C1=N/N=C/c1ccc(OC2OC(CO)C(O)C(O)C2O)cc1 (stereo not given) | 109% (inactive)
36 | C=C1C(=O)O[C@H]2[C@H]1CC/C(COC(=O)/C=C\C(=O)NCc1ccc(Cn3c(=O)sn(CCCC)c3=O)cc1)=C\CC[C@@]1(C)O[C@@H]21 | -73.3% (active)
37 | CCCCCOC(=O)c1ccc(NC(=O)CNCC(C)C)cc1 | 91.8% (inactive)
38 | CC1(C)CC(=O)c2c(ccc(C(=O)C[C@H](N)CO)c2N)O1 | 25% (inactive)
39 | Oc1[nH]c2ccccc2c1/C=c1/cc2c(c(-c3ccc(F)cc3)n1)=Nc1ccccc1-2 | -31.3% (active)
40 | COc1ccc(Cn2cnc3cc(C(=O)Nc4cccc5ccccc45)ccc32)c(OC)c1 | 30.8% [30 µM] (inactive)
